Pf growth 48h: P. falciparum growth inhibition at 48 hours (one generation). P. falciparum luciferase growth in erythrocytes, 48 h. hit rate 5.9% among 310,000. Potency, µM (highest dose often 28.7 µM), for the others: at the top dose activity change, negative = inhibition, usual class: inhibitors
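Here the parasites carry a stable luciferase gene and grow inside erythrocytes in Albumax-based RPMI medium with compound for one erythrocytic cycle. Activity is scored as loss of luminescent signal.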
AmpC detergent: inhibitors of E. coli AmpC beta-lactamase with detergent; P00811; AmpC hydrolysis of nitrocefin, absorbance 480 nm, 0.01% Triton; Potency, µM (doses to about 114 µM), without a hit: at the top dose activity change, negative = inhibition, actives largely listed as inhibitors; hit rate 0.041% among 370,000; AID 485294;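 further: 0% = no-compound wells and -100% = no-enzyme wells; nearly all actives have a fitted effect of over 25% in size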
Target sequence (P00811 whole entry, looked up): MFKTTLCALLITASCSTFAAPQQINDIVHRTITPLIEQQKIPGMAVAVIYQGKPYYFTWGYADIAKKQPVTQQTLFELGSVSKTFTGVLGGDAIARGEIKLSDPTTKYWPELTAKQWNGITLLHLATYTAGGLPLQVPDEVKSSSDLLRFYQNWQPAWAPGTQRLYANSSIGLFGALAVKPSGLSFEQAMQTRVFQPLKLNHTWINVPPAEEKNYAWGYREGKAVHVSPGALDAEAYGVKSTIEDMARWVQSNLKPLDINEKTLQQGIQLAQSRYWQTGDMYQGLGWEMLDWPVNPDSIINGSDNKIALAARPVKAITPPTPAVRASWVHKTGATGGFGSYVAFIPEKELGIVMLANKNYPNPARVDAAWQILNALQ
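AmpC (5.3 nM in the dispensed reagent) in 20 mM phosphate pH 7.0 with 0.01% (detergent screen) or 0.0001% Triton X-100 was preincubated with compounds for 15 min at room temperature. Nitrocefin was then added from an 800 uM solution, and hydrolysis was followed at 480 nm.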
AMA1-RON2 inh: disrupts binding of P. falciparum AMA1 to RON2; hit rate 0.2% among 360,000; Potency, µM (doses to about 58.2 µM), for the others: at the top dose activity change, negative = inhibition, actives largely listed as inhibitors; AID 720542; AlphaScreen AMA1-biotinylated RON2 peptide binding;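 further: 0% = vehicle wells and -100% = peptide control; nearly all actives have a fitted effect of over 45% in size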
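AMA1 (3D7) with his tag at 25 nM final met compounds first, then biotinylated RON2 peptide at 25 nM; detection used donor plus acceptor beads, 10 µg/mL apiece, read by AlphaScreen after 30 min at room temperature.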
HCV inhibitor: blocks hepatitis C virus; Huh7.5.1 HCVcc-Cre infection, luciferase reporter, 44 h; Potency, µM (series often up to 41.8 µM), without a hit: at the top dose activity change, negative = inhibition, hits mostly inhibitors; hit rate 3.4% among 340,000
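HCVcc-Cre virus at an moi near 0.5 was added right after compound to cells cultured 4 h from seeding (1,000 cells/well). Luciferase activity was determined 44 h later, 15 min after substrate addition at RT.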
Pf growth 96h: P. falciparum growth inhibition at 96 hours | P. falciparum luciferase reporter growth, 96 h | Potency, µM (series often up to 28.7 µM), for the others: top-dose activity change, negative = inhibition, usual class: inhibitors | hit rate 6.9% among 320,000 | AID 504834
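Compounds incubated with erythrocytes infected by luciferase-expressing P. falciparum (2% hematocrit, 0.05% parasitemia final) for 96 hours, 37 C in 5% CO2. Growth inhibition scored as decreased luciferase luminescence.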
AmpC no deterg: blocks E. coli AmpC beta-lactamase in detergent-free assay | AmpC nitrocefin hydrolysis, absorbance 480 nm, 0.0001% Triton | P00811 | hit rate 0.52% among 330,000 | Potency, µM (series often up to 57.1 µM), inactives show top-dose activity change, negative = inhibition, usual class: inhibitors;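 further: plate controls were no compound for no effect and no enzyme for full effect; nearly all actives have a fitted effect of over 20% in size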
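20 mM phosphate pH 7.0 + 0.01% (detergent screen) or 0.0001% Triton X-100; 5.3 nM AmpC reagent; cpd preinc 15 min RT; nitrocefin (800 uM stock) to start; A480 q20 s × 4 min; Activity was normalised to no-enzyme and no-compound control wells.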
* = called active by the depositor; ? = inconclusive; nt = no result given; [ ] = remark or other dose. Rows were chosen to be rich in hits. Some 11% of all compounds tested hit in one or more screens of this group. The call rests on the fitted dose curve; in most records, active means well fitted curve in the direction sought with a large enough effect; inconclusive means small, poorly fitted or top-dose-only effect, or another doubt; inactive means no such curve, though single readings can be large; an effect the other way counts as inactive or inconclusive. Unless noted, on the % scale 0 is the no-effect control and ±100 the full control effect; potency means the concentration at half of the fitted maximal effect.

SMILES	Pf growth 48h	AmpC detergent	AMA1-RON2 inh	HCV inhibitor	Pf growth 96h	AmpC no deterg
COC(=O)C1=C(CSc2nc3c(cc2C#N)CN(C)CC3)OC(N)=C(C#N)C1c1ccc(F)cc1 (configuration not stated)	9.3µM*	?	?	?	?	40%
c1ccc(-c2ccccc2OCCOCCN2CCc3ccccc3C2)cc1	?	4%	-9%	?	?	147%
COc1ccc(N2CC(NC(=O)c3ccc(S(=O)(=O)N4CCOCC4)cc3)CC2=O)cc1 (configuration not stated)	nt	-2%	nt	nt	nt	nt
CCN(CC)c1ccc(-c2nc3cnccc3n2C)cc1	98%	-12%	-11%	11µM*	22%	-16%
COc1ccc(-n2cc(C(=O)OCc3ccc(F)c(F)c3)c3ccccc3c2=O)cc1	nt	-8%	nt	nt	nt	nt
CCC(=O)N1c2ccccc2CC1C(=O)NCCCN1CCN(c2cc(C)ccc2C)CC1 (configuration not stated)	nt	13%	nt	nt	nt	nt
Cc1cc(C)cc(NC(=O)CCCN2C(=O)COc3ccc(C)cc32)c1	nt	-4%	nt	nt	nt	nt
CN1CCN(C(=O)c2ccc3c(c2)N(Cc2ccc(Cl)cc2)C(=O)c2ccccc2S3(=O)=O)CC1	nt	-8%	nt	nt	nt	nt
COc1ccccc1N1CCN(Cc2ccc(SC)cc2)CC1	9%	?	20µM*	?	-30%	7%
c1ccc(C(c2ccccc2)N2CCN(c3nc4ccccc4n4cnnc34)CC2)cc1	1.9µM*	0%	-14%	?	1.7µM*	-4%
COCCOC(=O)C1=C(C)NC(SCC(=O)NC(C)(C)C)=C(C#N)C1c1ccco1 (configuration not stated)	?	-11%	-6%	-10%	nt	17%
CCC(=O)N1CCN(c2ccccc2NC(=O)c2ccc(OC)c(Cl)c2)CC1	nt	-11%	-9%	-4%	7.4µM*	97%
Cc1ccc(NC(=O)Cn2c(=O)n(CCCCC(=O)NCc3ccc4c(c3)OCO4)c(=O)c3ccccc32)cc1	nt	15%	nt	nt	nt	nt
Nc1ccc(C(=O)NN2C(=O)[C@H](Cl)C2c2ccc(Cl)cc2)cc1 (some centres not stated)	nt	nt	6%	10µM*	nt	nt
CCN1C(=NCCOC)N[C@@H](c2cccc(C(F)(F)F)c2)C(C(=O)OC)=C1C	-24%	?	16%	?	2.1µM*	21%
Cc1cc(C)n(-c2nc(Nc3ccccc3C(F)(F)F)nc(-n3nc(C)cc3C)n2)n1	4.1µM*	-6%	11%	5.6µM*	-108%	113%
COC(=O)CCC/C=C1/SCC(NC(=O)c2ccccc2)C1=O (configuration not stated)	nt	-10%	-16%	11%	9.3µM*	3%
COc1ccc(C(C)=O)cc1CSc1nnc(Nc2ccc(C)cc2C)s1	?	?	-6%	?	?	-13%
COc1cc(Cl)c(C)cc1NS(=O)(=O)c1c(C)nc2sccn2c1=O	nt	1%	nt	nt	nt	nt
O=C(N1CCOCC1)N1CCN(S(=O)(=O)N2CCCCC2)CC1	12%	1%	-3%	29%	4.1µM*	-14%
COC(=O)c1ccccc1S(=O)(=O)NCc1nc2nc(C)cc(C)n2n1	37%	-6%	18%	5%	13µM*	-16%
Cc1[nH]nc2c1C(c1ccc(F)cc1)C(C#N)=C(N)O2 (configuration not stated)	9%	-3%	-1%	12%	?	-18%
CCOC(=O)C1CCCN(C(=O)c2ccc(S(=O)(=O)Nc3ccccc3OC)cc2)C1 (configuration not stated)	12µM*	?	17%	-23%	?	53%
Cc1ccc(-c2c[n+](CC(=O)N3c4ccccc4Sc4ccccc43)c3n2CCC3)cc1	3.7µM*	-2%	-2%	7%	?	79%
Cc1c(NC(=O)c2ccc(S(=O)(=O)N3CCOCC3)cc2)c(=O)n(-c2ccccc2)n1C	-3%	-1%	1%	-8%	-12%	-9%

Compound activity (PubChem)
